# The panel holds about 83,000 compounds, 20% with a hit somewhere; the sample as a whole holds those more often.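 Compound tested at a single concentration for 48 hours in 96-well plates; a percent growth value below 10 was scored as active.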 Values without a mark were called inactive. Calls of active or inactive are those of the source.
# Experiments:
# Assay in all cases: NCI-60 one-dose screen, 48 h (100 = growth as untreated, 0 = no growth, -100 = all killed)
# Settings in all cases: 10 µM unless noted
# SK-MEL-2 melanoma = test system: SK-MEL-2 melanoma
# EKVX NSCLC = test system: EKVX NSCLC
# SN12C renal = test system: SN12C renal
# UO-31 renal = test system: UO-31 renal
# TK-10 renal = test system: TK-10 renal
# ACHN renal = test system: ACHN renal
# CAKI-1 renal = test system: CAKI-1 renal
# A498 renal = test system: A498 renal
# CCRF-CEM leukemia = test system: CCRF-CEM leukemia
# MOLT-4 leukemia = test system: MOLT-4 leukemia
# SR leukemia = test system: SR leukemia
# RPMI-8226 leukemia = test system: RPMI-8226 leukemia
# OVCAR-8 ovarian = test system: OVCAR-8 ovarian
# OVCAR-5 ovarian = test system: OVCAR-5 ovarian
# SK-OV-3 ovarian = test system: SK-OV-3 ovarian
# IGROV1 ovarian = test system: IGROV1 ovarian
# OVCAR-3 ovarian = test system: OVCAR-3 ovarian
# HS 578T breast = test system: HS 578T breast
# NCI/ADR-RES ovarian = test system: NCI/ADR-RES ovarian
SMILES,growth (SK-MEL-2 melanoma),growth (EKVX NSCLC),growth (SN12C renal),growth (UO-31 renal),growth (TK-10 renal),growth (ACHN renal),growth (CAKI-1 renal),growth (A498 renal),growth (CCRF-CEM leukemia),growth (MOLT-4 leukemia),growth (SR leukemia),growth (RPMI-8226 leukemia),growth (OVCAR-8 ovarian),growth (OVCAR-5 ovarian),growth (SK-OV-3 ovarian),growth (IGROV1 ovarian),growth (OVCAR-3 ovarian),growth (HS 578T breast),growth (NCI/ADR-RES ovarian)
C[C@H]1[C@H](C)CC[C@]2(C(=O)O)CC[C@]3(C)C(=CC[C@@H]4[C@@]5(C)C/C(=C/c6cccnc6)[C@H](O)C(C)(C)[C@@H]5CC[C@]43C)[C@H]12,-28.1% [100 µM] (active),15.8% [100 µM],3% [100 µM] (active),-77% [100 µM] (active),8.85% [100 µM] (active),4.57% [100 µM] (active),7.71% [100 µM] (active),19% [100 µM],-1.43% [100 µM] (active),2.42% [100 µM] (active),25.4% [100 µM],-4.1% [100 µM] (active),12.4% [100 µM],-13.7% [100 µM] (active),5.9% [100 µM] (active),7.23% [100 µM] (active),-39% [100 µM] (active),4.34% [100 µM] (active),1.11% [100 µM] (active)
CC(C)[C@H]1CCC2=C3CC[C@]45OC(=O)[C@@]6(CCC(C)(C)C[C@H]64)CC[C@@]5(C)[C@]3(C)CC[C@@]21C,74.9% [100 µM],88.3% [100 µM],70.6% [100 µM],67.9% [100 µM],101% [100 µM],72.4% [100 µM],53.7% [100 µM],103% [100 µM],49.7% [100 µM],26.5% [100 µM],60.3% [100 µM],58.2% [100 µM],70.3% [100 µM],107% [100 µM],75.3% [100 µM],61% [100 µM],80.2% [100 µM],61.6% [100 µM],81.9% [100 µM]
Cc1cnc(N)nc1OCC(C)(C)CNC(=O)c1cccc(-c2ccc(S(=O)(=O)Nc3ccc4c(c3)N(C(=O)C3CC3)CCC4)cc2)c1,67.7%,62.9%,68.5%,62%,76.6%,70.2%,52.1%,37.3%,61.7%,29.1%,79.9%,44.6%,62.3%,79.4%,68.2%,63.4%,68.2%,64.4%,105%
NC(=O)c1cccc(-c2ccc(S(=O)(=O)Nc3ccc4c(c3)N(C(=O)C3CC3)CCC4)cc2)c1,7.54% (active),67.1%,52.1%,82.2%,77.8%,79.2%,72.4%,5.86% (active),33.5%,57.8%,50.5%,43.7%,57%,64.8%,38.2%,37.1%,15.8%,17.9%,104%
COc1cc(/C=C/C(=O)/C=C/c2ccc(-n3ccnc3C)cc2)ccc1O,100%,102%,91.4%,4.27% (active),88%,58.8%,95.6%,78.8%,35.5%,32.4%,17.8%,-23.5% (active),34.9%,101%,86.1%,-37.5% (active),23.7%,68.6%,102%
CCOc1ccc(S(=O)(=O)Nc2ccc3c(c2)N(S(=O)(=O)CC)CCC3)cc1,111%,96.1%,85.1%,80.9%,80.9%,45%,55.1%,69.3%,81.1%,71%,97.6%,77.1%,77.5%,94.6%,72.7%,71.3%,–,80.7%,89.9%

# — PubChem BioAssay (NCI)
